The results in this text go back to PubChem BioAssay (NCI).

Compounds without any hit were thinned out: in the full panel of roughly 83,000, 20% have a hit.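 For each line, cells grew in 96-well plates with the test compound present at a single concentration for 48 hours.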 Activity calls are given as the source filed them.

The experiment deals with IGROV1 ovarian. Briefly: NCI-60 one-dose screen, 48 h (100 = growth as untreated, 0 = no growth, -100 = all killed). As to conditions: 10 µM unless noted. Here is the method: Growth inhibition of the IGROV1 human tumor cell line is measured as a screen for anti-cancer activity. Cells are grown in 96 well plates and exposed to the test compound for 48 hours. Compounds are tested at a single concentration, which is 10^-5 M for most compounds. The reported endpoint is percent growth (GI% or GIPRCNT), where numbers from 0 - 100% represent growth inhibition, and numbers from -100% - 0 represent cell death. For example, a value of 40 represents 60% growth inhibition. A value of 0 means no net growth occurred over the course of the experiment. A value of -40 indicates 40% of cells at the beginning of the experiment died by the end of the experiment. A value of -100 means all cells are dead at the end of the experiment.
NCI-60 Human Tumor Cell Lines Screen was performed using the standard one-dose NCI protocol, which is described in more detail at https://dtp.cancer.gov/discovery_development/nci-60/default.htm.
Compounds with GIPRCNT values below 10 were considered active. Activity score was based on GIPRCNT using the following formula: […]
Score is 0 for GIPRCNT values of 100 or above, 50 for GIPRCNT values of 0, and 100 for GIPRCNT values of -100.
In the case of `COc1cc(-c2nc3ccc(C)cc3[nH]2)ccc1OCC(=O)N=Nc1c(O)[nH]c2ccc(Cl)cc12`, the growth was 4.74% (active).

With `O=C(CCCCCCN1CC(=O)N2[C@@H](c3ccc(Cl)cc3)c3[nH]c4ccccc4c3C[C@H]2C1=O)NO`, the growth was 53.8% (inactive).

As for `C/C(=N\Nc1nc(C)cs1)c1cc2ccccc2o1`, the growth was 75.8% (inactive).

As to `Cc1nc2sc(C(=O)Nc3ccccc3)c(N)c2cc1C(=O)/C=C/c1ccccc1`, the growth is -7.01% (active).

Take `COc1cccc(/C=C/C(=O)c2cc3c(N)c(C(=O)Nc4ccccc4C)sc3nc2C)c1`: the growth was 19.4% (inactive).

Take `C[Se]C(=O)CC1=C2C=C(F)C=CC2/C(=C\c2ccc(S(C)=O)cc2)C1C` (stereo not given): the growth was 21.3% (inactive).

For `C=C(CO)[C@@H]1CC[C@]2(COC3CCCCO3)CC[C@]3(C)[C@H](CC[C@@H]4[C@@]5(C)C=C(C=O)C(=O)C(C)(C)[C@@H]5CC[C@]43C)[C@@H]12` (stereo not given in full), the growth is -78.8% (active).

Turning to `CCOC(=O)c1c(C)nc2c(c1N)CC(=O)N2Cc1cc(OC)c(OC)c(OC)c1`, the growth was 53.1% (inactive).

Regarding `O=C1CC2C=CCN2C=C1NC(=O)C1CCCCC1` (stereo not given), the growth is 105% (inactive).

Regarding `CN(Cc1cnc2nc(N)nc(N)c2n1)c1c(Cl)cc(C(=O)NC(CCC(=O)O)C(=O)O)cc1Cl` (stereo not given), the growth is 28.3% (inactive).

For the compound `FC(F)(F)c1[nH]ncc1-c1nc2c(N3CCCCC3)cc3[nH]ncc3c2c2c1CCCC2`, the growth was -8.41% (active).

As for `O=[N+]([O-])/C(=C\c1ccco1)c1ccccc1Cl`, the growth was 75.7% (inactive).

Regarding `CCC(C)Nc1ccc(NC(C)CC)cc1` (stereo not given), the growth was 65.4% (inactive).

Regarding `CCn1cc(C(=O)NN=C2CCCCCC2)c(=O)c2ccc(C)nc21`, the growth was 81.5% (inactive).

As for `Oc1c(CN2CCCC2)cc(COCc2ccccc2)c2cccnc12`, the growth was 16.4% (inactive).

In the case of `C=CC1(C)C(O[Si](C)(C)C(C)(C)C)CC2C3OC(=O)NC31c1cccc3c1[C@H](C(=O)N3C)C2(C)C` (stereo not given in full), the growth is 80.9% (inactive).

`O=C1NC(=C(Cl)Cl)/C(=N/S(=O)(=O)N2CCCCC2)N1`: the growth was 1.81% (active).

As to `Cn1cc(/C=C2/C(=O)Nc3ccccc32)c2ccccc21`, the growth was 85.1% (inactive).

`CNC(=O)c1cc(Oc2ccc3nc(NC(=O)Nc4ccc(Cl)c(Cl)c4)sc3c2)ccn1`: the growth is 54.6% (inactive).

For the compound `Cc1c2cnccc2c(C)c2c1c1cc(C3OCCCO3)ccc1n2C`, the growth was 2% (active).

Regarding `COc1cc(/C=C2\C(=O)N(c3c(Cl)cccc3Cl)c3ccccc32)cc(OC)c1OCCCCCCn1c2ccccc2c(=O)c2ccccc21`, the growth was 75.5% (inactive).

Take `COc1ccc2c(O)c(/C=C3\N=Nc4ccccc43)oc2c1C[C@H]1CCNC[C@H]1F`: the growth is 62.7% (inactive).

For `COc1ccc(/C(C)=C(\c2ccc(OCCN3CCCCCC3)cc2)c2ccc(OC(=O)c3ccccc3)cc2)cc1`, the growth was 46.7% (inactive).

Regarding `O=C(Cn1nnc2ccccc21)N/N=C/c1ccccc1F`, the growth is 109% (inactive).

For `CCCCCCCCn1ccc2cc(NC(=O)Cn3cc(CN4CCN(CC)CC4)nn3)ccc21`, the growth was 88.6% (inactive).

As to `O=C1/C(=C/c2ccccc2[N+](=O)[O-])COc2ccc(O)cc21`, the growth is -0.209% (active).

For the compound `Cc1ccc(S(=O)(=O)n2cc(C3C(Cl)C(=O)N3c3ccc(N4CCOCC4=O)cc3)c3ccccc32)cc1` (stereo not given), the growth is 72.6% (inactive).

In the case of `COc1ccc(-c2ccc(-c3ccc(C(=N)N)cn3)s2)cc1`, the growth is 89% (inactive).

Regarding `CCN(CCO)CC(C)Nc1ccc([N+](=O)[O-])c2sc3ccccc3c(=O)c12` (stereo not given), the growth was -11.3% (active).

With `C=C(c1ccc(C(=O)O)cn1)c1cc2c(cc1C)C(C)(C)CCC2(C)C`, the growth was 98.9% (inactive).

For the compound `CC(=O)c1c(Nc2ccc(F)c(F)c2F)[nH]c2c(F)cc(F)cc2c1=O`, the growth is 16.2% (inactive).

As to `O=C(CCCCCCN1CC(=O)N2[C@@H](C3CCCCC3)c3[nH]c4ccccc4c3C[C@H]2C1=O)NO`, the growth is 29% (inactive).

As for `CCOC(=O)c1c(NC(=O)c2ccc(OC)cc2)sc2c(CN(C)C)c(O)ccc12`, the growth was 90.7% (inactive).

As to `COc1cc2c(cc1O)[C@@]1(C)[C@H](c3ccccc3Br)OC(=O)N1CC2`, the growth is 111% (inactive).

On to `N=C(N)c1ccc(-c2ccc(-c3ccc(Cl)cc3)o2)o1`, for which the growth was 37.7% (inactive).

In the case of `CNCc1cccc2c1OCCOCCN(C)C(=O)CN(C)S(=O)(=O)c1ccc(cc1)-c1cnc(N)c(n1)C(=O)N2`, the growth was 51.4% (inactive).

`Cn1cc(-c2nn3cc(-c4ccccc4)nc3s2)c2ccccc21`: the growth is 52.1% (inactive).

On to `CN1C(=O)N(C)C2C1NC(=S)N2/N=C/C=C/c1ccccc1[N+](=O)[O-]` (stereo not given), for which the growth was 44.3% (inactive).

`Cc1[nH]c(C(=O)Nc2cccc(OC3CCNCC3)c2)c(Cl)c1Cl`: the growth was 60.6% (inactive).

For `NC(CSC(c1ccccc1)(c1ccccc1)c1ccc2c(c1)OCO2)C(=O)O` (stereo not given), the growth is 42.2% (inactive).
